From PubChem BioAssay (Tox21) come the findings set out here.

Each structure is given as a SMILES string. “And” between values parts separate entries of the source, which are not always exact repeats. Equal values may be shown once. Where a structure was tested more than once in an assay, its records may differ in their call. The source made the active and inactive calls. A call without a number means that no potency is given here. Calls come from the whole dose curve; as a rule, active = well fitted activation curve with a large enough effect in the repeat runs; inconclusive = weak or mixed curves; inactive = flat fitted curve, though single readings scatter.
Potency is the fitted concentration of half-maximal effect.

The test is described as follows: A CellTox Green Cytotoxicity Assay to monitor cytotoxicity in HEK293 cells - 0 hour (AID 1224869). Note: nearly all actives have a fitted effect of over 50% in size. The following applies: CellTox Green fluorescence; series mostly up to 76.8 µM. From the text:
National Center for Advancing Translational Sciences [NCATS]
NIH Chemical Genomics Center [NCGC]
U.S. Environmental Protection Agency [EPA]
National Institutes of Environmental Health Sciences [NIEHS]
National Toxicology Program [NTP]
Cell-based models are critical for drug discovery. Determining the natural cytotoxic effects resulting from test compounds is an essential research activity. A CellTox Green Cytotoxicity Assay to monitor cytotoxicity in real time of continues cell culture during 40 hours of the compound treatment was used to screen Tox21 10K library compounds in Hek293 cells. CellTox Green Cytotoxicity Assay is a nonlytic, homogeneous, biofluorescent method to measure cytotoxicity in cell culture after experimental manipulation. The assay system uses a proprietary asymmetric cyanine dye that is excluded from viable cells but preferentially stains the dead cell's DNA. […] Viable cells produce no appreciable increases in fluorescence. Therefore, the fluorescence signal produced by the binding interaction with dead cell DNA is proportional to cytotoxicity.
The mixture of Hek293 cell suspension and reagents were dispensed at 600cells/6 ul/well in 1536-well tissue culture treated black solid bottom plates using a Multidrop dispenser. After the assay plates were incubated at a 37 C/5% CO2 incubator for 5 hours, 23 nL of compounds dissolved in DMSO, positive and negative controls was transferred to the assay plate by a pintool work station. The plates were incubated at 37 C for 40 hours. The fluorescence intensity were measured at 0h, 8h, 16h, 24h, 32h and 40h time points using ViewLux plate reader during compound treatment.
Consider `c1cc(C(c2ccc(OCC3CO3)cc2)C(c2ccc(OCC3CO3)cc2)c2ccc(OCC3CO3)cc2)ccc1OCC1CO1` (stereo not given), for which the Potency entry was “inactive”.

For `CC(C)CCOCc1ccccc1`, the Potency entry was “inactive”.

With `CCCOC(=O)c1cc(O)c(O)c(O)c1`, the Potency result was “inactive”.

Consider `Nc1ccc2cc3ccccc3cc2c1`, for which the Potency result was “inactive”.

On to `CCCCOCCOC(=O)c1ccccc1C(=O)OCCOCCCC`, for which the Potency result was “inactive”.

As for `O=C(O)CCc1ccccc1`, the Potency entry was “inactive”.

Consider `CCn1c2ccccc2c2cc(N)ccc21`, for which the Potency entry was “inactive”.

As to `CCOc1ccc2c(c1)C(C)=CC(C)(C)N2`, the Potency result was “inactive”.

With `O=C(O)c1cccc(C(=O)O)c1`, the Potency entry is “inactive”.

`CN(C)c1ccc(C(=C2C=CC(=[N+](C)C)C=C2)c2ccccc2)cc1`: the Potency entry is “inactive”.

As to `CC(=O)C1=C(C)[C@@H]2C[C@@]3(C1)[C@H](C)CC[C@H]3C2(C)C`, the Potency entry is “inactive”.

With `CNC1(C)C2CCC(C2)C1(C)C` (stereo not given), the Potency result is “inactive”.

On to `CCCCCCCCCCCC[N+](C)(C)C`, for which the Potency result was “inactive”.

In the case of `O=c1n(CC2CO2)c(=O)n(CC2CO2)c(=O)n1CC1CO1` (stereo not given), the Potency result was “inactive”.

`O=C(Cl)c1cccc(C(=O)Cl)c1`: the Potency result was “inactive”.

`Cc1cc(OCCOCC[N+](C)(C)Cc2ccccc2)ccc1C(C)(C)CC(C)(C)C`: the Potency result is “inactive”.

As for `NC(Cc1ccc(Cl)cc1)C(=O)O` (stereo not given), the cytotoxicity was -2.12% [at 0.29 µM] (inactive).

Consider `COC(=O)/C=C/c1ccccc1`, for which the Potency entry was “inactive and 21.9 µM (active)”.

With `COc1ccc(CCN2CCC(Nc3nc4ccccc4n3Cc3ccc(F)cc3)CC2)cc1`, the Potency entry was “inactive”.

For `CCOc1ccccc1C(N)=O`, the Potency result was “inactive”.

In the case of `CC[C@]1(O)C[C@@H]2CN(CCc3c([nH]c4ccccc34)[C@@](C(=O)OC)(c3cc4c(cc3OC)N(C)[C@H]3[C@@](O)(C(=O)OC)[C@H](OC(C)=O)[C@]5(CC)C=CCN6CC[C@]43[C@@H]65)C2)C1`, the Potency entry was “inactive”.

On to `CC(C)(C)c1ccccc1`, for which the Potency result is “inactive”.

In the case of `COC(c1ccccc1)(c1ccccc1)[C@H](Oc1nc(C)cc(C)n1)C(=O)O`, the Potency result is “inactive”.

Consider `O`, for which the Potency entry is “inactive”.

Consider `Cc1cccc(O)c1C`, for which the Potency result was “inactive”.

As for `COc1ccc(COC(C)=O)cc1`, the Potency result is “inactive”.

As for `O=C1OC2(c3ccc(O)cc3Oc3cc(O)ccc32)c2ccccc21`, the Potency was 1.74 µM (active) and 848 nM (active).

In the case of `CC(=O)OCCOCCOCCOC(C)=O`, the Potency entry was “inactive”.

For `Cc1cc(C2(c3cc(C)c(O)cc3C)OS(=O)(=O)c3ccccc32)c(C)cc1O`, the Potency result was “inactive”.

As to `COc1nc(C)nc(Cl)c1NC1=NCCN1`, the Potency result was “inactive”.

For `CN1C(=O)c2ccc([N+](=O)[O-])cc2C1=O`, the Potency entry was “inactive”.

Regarding `COc1cc(C(=S)N2CCOCC2)ccc1O`, the Potency entry was “inactive”.

As for `CNCCC(Oc1ccc(C(F)(F)F)cc1)c1ccccc1` (stereo not given), the Potency entry was “inactive”.

Consider `Cc1ccnc2c1NC(=O)c1cccnc1N2C1CC1`, for which the Potency result was “inactive”.

With `Cc1cc(C(C)(C)C)c(O)c(C(C)(C)C)c1`, the Potency entry is “inactive”.

For `O=S(=O)(O)c1ccc2nc(-c3ccccc3)[nH]c2c1`, the Potency entry was “inactive”.

On to `O=C(O[C@@H]1Cc2c(O)cc(O)cc2O[C@@H]1c1cc(O)c(O)c(O)c1)c1cc(O)c(O)c(O)c1`, for which the Potency result is “inactive”.

Take `C=CS(=O)(=O)O`: the Potency entry was “inactive”.

On to `O=C1Nc2ccccc2C1(c1ccc(O)cc1)c1ccc(O)cc1`, for which the Potency result is “inactive”.

In the case of `CC(=O)Nc1ccc(C(=O)CCl)cc1`, the Potency entry is “inactive”.
